Of roughly 7,900 targets only a part is listed; those with a hit were picked by preference. About 0.6% of all pairs of compound and target were hits. A number with no mark means an inactive call.

UniProt Q9UKI8, sequence (Q9UKI8 whole entry, looked up): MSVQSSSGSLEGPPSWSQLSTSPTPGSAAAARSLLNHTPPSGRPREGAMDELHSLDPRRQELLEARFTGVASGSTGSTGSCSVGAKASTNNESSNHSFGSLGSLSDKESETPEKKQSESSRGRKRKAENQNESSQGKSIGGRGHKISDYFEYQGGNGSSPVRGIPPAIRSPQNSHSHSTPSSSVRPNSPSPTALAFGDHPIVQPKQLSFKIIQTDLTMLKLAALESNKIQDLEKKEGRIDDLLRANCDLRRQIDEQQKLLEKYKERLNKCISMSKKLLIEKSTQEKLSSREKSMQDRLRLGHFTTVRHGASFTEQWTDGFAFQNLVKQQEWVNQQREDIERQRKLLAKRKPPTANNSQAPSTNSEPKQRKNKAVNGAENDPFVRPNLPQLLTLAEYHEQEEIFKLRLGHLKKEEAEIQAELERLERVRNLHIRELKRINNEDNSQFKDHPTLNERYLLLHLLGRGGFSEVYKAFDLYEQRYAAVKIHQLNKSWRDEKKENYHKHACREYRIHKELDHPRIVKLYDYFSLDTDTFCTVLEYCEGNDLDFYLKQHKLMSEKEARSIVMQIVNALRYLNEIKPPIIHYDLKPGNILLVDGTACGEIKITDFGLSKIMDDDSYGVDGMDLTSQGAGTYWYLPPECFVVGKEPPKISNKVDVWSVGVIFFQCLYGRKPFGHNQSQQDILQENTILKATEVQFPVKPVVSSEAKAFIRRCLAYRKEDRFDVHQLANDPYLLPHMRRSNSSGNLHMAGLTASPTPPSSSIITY
UniProt P02786, sequence (P02786 whole entry, looked up): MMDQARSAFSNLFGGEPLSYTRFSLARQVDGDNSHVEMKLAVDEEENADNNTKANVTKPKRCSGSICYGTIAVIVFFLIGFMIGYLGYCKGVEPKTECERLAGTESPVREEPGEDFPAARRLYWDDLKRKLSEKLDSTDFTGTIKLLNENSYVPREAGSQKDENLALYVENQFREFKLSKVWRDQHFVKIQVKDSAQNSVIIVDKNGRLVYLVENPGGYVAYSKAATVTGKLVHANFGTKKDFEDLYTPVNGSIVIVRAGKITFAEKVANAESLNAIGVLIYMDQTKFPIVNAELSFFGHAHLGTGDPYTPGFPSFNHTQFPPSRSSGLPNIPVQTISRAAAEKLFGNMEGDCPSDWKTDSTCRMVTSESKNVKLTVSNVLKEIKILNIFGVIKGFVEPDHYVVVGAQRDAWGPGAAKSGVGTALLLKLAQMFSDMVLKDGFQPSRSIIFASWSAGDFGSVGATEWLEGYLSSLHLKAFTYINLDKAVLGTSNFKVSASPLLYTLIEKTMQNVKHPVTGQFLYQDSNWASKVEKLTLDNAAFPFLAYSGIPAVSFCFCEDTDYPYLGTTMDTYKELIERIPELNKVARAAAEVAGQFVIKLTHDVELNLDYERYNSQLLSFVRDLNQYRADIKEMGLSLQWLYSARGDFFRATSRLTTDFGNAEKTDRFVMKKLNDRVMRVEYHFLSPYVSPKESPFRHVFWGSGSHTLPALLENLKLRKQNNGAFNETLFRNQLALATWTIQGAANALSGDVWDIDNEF
UniProt Q9UMY4, sequence (Q9UMY4 whole entry, looked up): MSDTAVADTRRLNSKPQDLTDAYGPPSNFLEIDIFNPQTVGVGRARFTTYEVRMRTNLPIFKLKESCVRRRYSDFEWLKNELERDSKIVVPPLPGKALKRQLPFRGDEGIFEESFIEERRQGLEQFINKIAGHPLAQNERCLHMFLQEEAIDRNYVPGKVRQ
UniProt Q9H254, sequence (Q9H254 whole entry, looked up): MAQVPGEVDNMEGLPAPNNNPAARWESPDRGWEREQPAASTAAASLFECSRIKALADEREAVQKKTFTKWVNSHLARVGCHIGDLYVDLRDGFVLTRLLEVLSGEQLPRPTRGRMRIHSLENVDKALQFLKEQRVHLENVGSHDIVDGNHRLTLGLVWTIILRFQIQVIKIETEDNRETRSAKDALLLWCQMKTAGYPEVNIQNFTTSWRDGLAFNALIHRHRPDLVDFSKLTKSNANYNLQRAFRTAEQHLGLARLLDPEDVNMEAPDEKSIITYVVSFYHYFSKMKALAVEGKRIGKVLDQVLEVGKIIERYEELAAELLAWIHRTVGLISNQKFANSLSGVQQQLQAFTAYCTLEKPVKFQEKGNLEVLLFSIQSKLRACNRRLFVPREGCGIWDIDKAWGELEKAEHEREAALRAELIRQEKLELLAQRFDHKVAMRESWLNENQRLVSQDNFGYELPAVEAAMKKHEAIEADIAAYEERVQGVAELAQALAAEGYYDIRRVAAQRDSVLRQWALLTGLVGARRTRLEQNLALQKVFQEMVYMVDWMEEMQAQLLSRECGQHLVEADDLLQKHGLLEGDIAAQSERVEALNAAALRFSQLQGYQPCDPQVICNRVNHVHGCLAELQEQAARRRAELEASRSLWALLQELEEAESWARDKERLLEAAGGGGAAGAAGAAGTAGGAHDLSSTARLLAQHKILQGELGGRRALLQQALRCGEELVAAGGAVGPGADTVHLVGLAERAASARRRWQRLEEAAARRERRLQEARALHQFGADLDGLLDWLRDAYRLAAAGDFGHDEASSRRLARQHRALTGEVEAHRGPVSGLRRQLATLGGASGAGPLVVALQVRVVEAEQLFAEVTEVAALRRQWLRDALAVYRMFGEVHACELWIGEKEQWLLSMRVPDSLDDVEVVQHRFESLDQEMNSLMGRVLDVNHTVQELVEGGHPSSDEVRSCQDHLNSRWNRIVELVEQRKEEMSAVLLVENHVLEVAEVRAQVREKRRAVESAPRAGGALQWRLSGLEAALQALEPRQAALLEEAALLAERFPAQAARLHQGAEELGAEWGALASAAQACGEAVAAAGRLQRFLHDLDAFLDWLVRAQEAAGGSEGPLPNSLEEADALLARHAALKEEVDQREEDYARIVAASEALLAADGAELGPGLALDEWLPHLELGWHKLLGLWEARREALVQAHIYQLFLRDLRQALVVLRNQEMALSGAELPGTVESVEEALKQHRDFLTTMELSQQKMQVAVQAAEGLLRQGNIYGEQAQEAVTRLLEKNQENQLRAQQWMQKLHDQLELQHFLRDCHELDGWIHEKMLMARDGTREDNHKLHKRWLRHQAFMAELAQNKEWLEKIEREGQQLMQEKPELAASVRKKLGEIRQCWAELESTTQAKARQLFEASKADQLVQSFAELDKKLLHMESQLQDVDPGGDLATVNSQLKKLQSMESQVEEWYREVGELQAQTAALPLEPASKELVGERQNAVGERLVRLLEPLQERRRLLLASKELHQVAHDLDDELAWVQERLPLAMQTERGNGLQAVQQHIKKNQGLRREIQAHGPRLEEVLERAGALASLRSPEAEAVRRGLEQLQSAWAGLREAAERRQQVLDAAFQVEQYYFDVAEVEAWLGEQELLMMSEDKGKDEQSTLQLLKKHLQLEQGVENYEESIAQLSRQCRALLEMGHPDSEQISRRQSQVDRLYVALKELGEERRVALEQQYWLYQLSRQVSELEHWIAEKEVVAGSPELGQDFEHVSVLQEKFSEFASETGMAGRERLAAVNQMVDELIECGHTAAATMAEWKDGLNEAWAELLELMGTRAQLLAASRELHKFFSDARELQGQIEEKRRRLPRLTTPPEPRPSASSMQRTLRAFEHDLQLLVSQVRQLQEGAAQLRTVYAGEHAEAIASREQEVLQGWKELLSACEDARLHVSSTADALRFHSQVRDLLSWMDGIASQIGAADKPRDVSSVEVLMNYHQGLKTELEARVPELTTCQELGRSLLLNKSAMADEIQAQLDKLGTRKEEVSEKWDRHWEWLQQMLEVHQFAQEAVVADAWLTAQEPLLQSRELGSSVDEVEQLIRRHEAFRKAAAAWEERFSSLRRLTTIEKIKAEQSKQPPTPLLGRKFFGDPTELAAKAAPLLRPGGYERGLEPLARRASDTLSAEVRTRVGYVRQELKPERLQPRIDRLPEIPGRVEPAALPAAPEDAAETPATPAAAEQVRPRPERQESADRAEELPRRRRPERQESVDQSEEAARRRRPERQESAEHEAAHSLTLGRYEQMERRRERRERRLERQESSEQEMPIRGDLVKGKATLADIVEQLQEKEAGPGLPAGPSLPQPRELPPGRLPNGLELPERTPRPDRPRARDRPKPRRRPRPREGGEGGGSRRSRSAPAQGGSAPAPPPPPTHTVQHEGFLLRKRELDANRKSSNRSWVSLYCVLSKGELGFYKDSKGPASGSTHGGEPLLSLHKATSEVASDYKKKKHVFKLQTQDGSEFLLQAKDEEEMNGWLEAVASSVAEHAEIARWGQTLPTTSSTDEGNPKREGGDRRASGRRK
UniProt Q8IWA5, sequence (Q8IWA5 whole entry, looked up): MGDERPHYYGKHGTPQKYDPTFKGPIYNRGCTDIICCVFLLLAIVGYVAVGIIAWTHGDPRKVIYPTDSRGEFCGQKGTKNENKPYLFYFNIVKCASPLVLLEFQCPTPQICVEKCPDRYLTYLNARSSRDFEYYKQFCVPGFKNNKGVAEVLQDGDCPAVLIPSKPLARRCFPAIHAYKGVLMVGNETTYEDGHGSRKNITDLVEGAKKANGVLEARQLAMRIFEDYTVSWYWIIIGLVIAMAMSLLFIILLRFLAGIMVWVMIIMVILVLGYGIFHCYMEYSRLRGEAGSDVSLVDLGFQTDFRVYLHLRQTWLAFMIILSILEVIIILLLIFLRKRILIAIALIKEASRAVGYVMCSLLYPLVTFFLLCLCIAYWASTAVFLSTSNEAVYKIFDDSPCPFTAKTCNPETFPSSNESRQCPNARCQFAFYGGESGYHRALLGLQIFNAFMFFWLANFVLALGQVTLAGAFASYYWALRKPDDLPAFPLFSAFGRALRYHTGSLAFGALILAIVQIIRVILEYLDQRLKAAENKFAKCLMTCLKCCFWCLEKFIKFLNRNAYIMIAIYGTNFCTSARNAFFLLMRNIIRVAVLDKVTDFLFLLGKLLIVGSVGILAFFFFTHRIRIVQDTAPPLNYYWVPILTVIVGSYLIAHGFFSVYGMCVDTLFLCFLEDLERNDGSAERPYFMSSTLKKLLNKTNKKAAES
UniProt P62318, sequence (P62318 whole entry, looked up): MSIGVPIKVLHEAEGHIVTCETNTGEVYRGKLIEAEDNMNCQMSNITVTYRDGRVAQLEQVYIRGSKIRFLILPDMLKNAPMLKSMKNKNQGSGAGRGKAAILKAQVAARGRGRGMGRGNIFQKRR

Compound in this test: C/C(=N\NC(=O)C1=CC(=CC=C1)S(=O)(=O)N2CCOCC2)/C3=C(C=CC(=C3)Cl)O
Put plainly: log2 fold change, soluble protein after heating vs DMSO (PISA); higher = thermal stabilisation; K562 cells, 10 uM, 30 min; active = over 0.2 and 3.5 SD of the protein, either way, in both replicates (recomputed). In outline: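 K562 cells at 2×10^6 cells/mL were exposed to 10 μM compound for 30 min, then aliquots were heated for 3 min across 48°C-58°C, pooled, and extracted in PBS containing 0.5% NP-40 at 4°C. The supernatant after 21,000xg for 90 min was taken as soluble protein and measured by TMTpro 16plex LC-MS/MS with channel sums equalised. Thermal stability is reported relative to control samples, with values from duplicates. Fold changes are given on a log2 scale.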
STAT3 (UniProt P40763): the log2 fold change was 0.147. For the target SNX3 (UniProt O60493), the log2 fold change was 0.074. Regarding SLC25A42 (UniProt Q86VD7), the log2 fold change is 0.01. Consider STRN (UniProt O43815), for which the log2 fold change is 0.

As for SNX11 (UniProt Q9Y5W9), the log2 fold change is -0.029. In the case of STARD3NL (UniProt O95772), the log2 fold change was -0.107. Next, SNX12 isoform 1 (UniProt Q9UMY4): 0; SRC isoform 2 (UniProt P12931): -0.034; SLIRP (UniProt Q9GZT3): 0.205. Consider SPG11 (UniProt Q96JI7), for which the log2 fold change was 0.148. For the target TMBIM1 (UniProt Q969X1), the log2 fold change was -0.139. The figure for TJP2 isoform 7 (UniProt Q9UDY2) is 0.06; for SMAD2 (UniProt Q15796) it is 0.087; for TERF2IP (UniProt Q9NYB0) it is 0.

STK25 (UniProt O00506): the log2 fold change was 0.011.

As to STARD7 (UniProt Q9NQZ5), the log2 fold change was 0.084. For TCERG1 (UniProt O14776), the log2 fold change is 0.154. Regarding SREK1 isoform 2 (UniProt Q8WXA9), the log2 fold change is 0.1. With TBC1D23 (UniProt Q9NUY8), the log2 fold change is 0.012. Next, TGFBI (UniProt Q15582): -0.018. Take TFRC (UniProt P02786): the log2 fold change is 0.017. As to SSR4 (UniProt P51571), the log2 fold change is 0.055.

For the target THYN1 (UniProt Q9P016), the log2 fold change was 0.007.

For the target SLC44A2 isoform 2 (UniProt Q8IWA5), the log2 fold change was 0.028. On to SLC25A36 (UniProt Q96CQ1), for which the log2 fold change is 0.008. Regarding TEX30 (UniProt Q5JUR7), the log2 fold change is 0.165.

For TLK1 (UniProt Q9UKI8), the log2 fold change is 0.038. Next, SRI (UniProt P30626): 0.113; SLC35F6 (UniProt Q8N357): -0.078; SPTBN4 (UniProt Q9H254): 0. Regarding SNRPD3 (UniProt P62318), the log2 fold change is -0.02. Take SLC29A3 (UniProt Q9BZD2): the log2 fold change is 0.024. Turning to SLC27A1 (UniProt Q6PCB7), the log2 fold change is -0.053. For the target SLC30A7 (UniProt Q8NEW0), the log2 fold change was 0.175.

As for SLC7A6OS (UniProt Q96CW6), the log2 fold change is 0.018. The figure for STEAP3 isoform 2 (UniProt Q658P3) is 0.038.

Turning to TAX1BP1 (UniProt Q86VP1), the log2 fold change was -0.005.

These data come from the supplement of paper PMC10849652.
